Measured values taken from PubChem BioAssay AID2057 (The Scripps Research Institute Molecular Screening Center, 2009).
In all, about 320,000 compounds went through this assay and about 2,100 (0.66%) were called active.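 How the source made its calls: active means inhibition above the mean inhibition of all tested compounds plus 3 SD, set per campaign (cut at about 40% in these data); inactive means the rest.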 What follows is part of a selection rich in actives, with near analogues and random picks from the rest.

target: Induced myeloid leukemia cell differentiation protein Mcl-1 (Homo sapiens) (UniProt Q07820); assay: MCL1-BIM peptide interaction disruptors – biochemical, fluorescence polarization, primary screen (AID 2057); conditions: GST-MCL1 / FITC-Bim-BH3 fluorescence polarization; at 10.9 µM; active compounds read high;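 further: 0% = DMSO wells and 100% = unlabeled Bim-BH3 peptide control; higher means more loss of mP so more displacement of Bim peptide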
Sequence (Q07820 whole entry, looked up): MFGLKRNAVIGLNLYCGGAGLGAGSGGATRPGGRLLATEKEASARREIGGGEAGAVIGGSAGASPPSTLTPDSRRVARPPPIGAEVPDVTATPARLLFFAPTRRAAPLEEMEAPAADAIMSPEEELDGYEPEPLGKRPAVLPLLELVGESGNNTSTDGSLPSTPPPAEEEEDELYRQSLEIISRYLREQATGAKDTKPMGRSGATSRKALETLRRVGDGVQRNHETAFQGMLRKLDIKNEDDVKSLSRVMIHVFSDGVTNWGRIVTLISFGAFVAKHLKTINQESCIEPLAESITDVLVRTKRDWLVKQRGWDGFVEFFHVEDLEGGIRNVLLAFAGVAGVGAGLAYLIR

inhibition, active:
O=C(C1=C(O)C(=O)N(c2ncccn2)C1c1cccs1)c1ccco1 (stereo not drawn) 117%
Cc1ccc(C(=O)O)cc1-c1ccc(/C=C2\SC(=O)N(CC(=O)Nc3ccc4c(c3)OCO4)C2=O)o1 56.2%
COCCOC(=O)c1sc(=S)n(CCOC)c1N 105%
COC(=O)c1sc(NC(=S)NC(=O)c2ccc(C)cc2)nc1C 98.3%
O=C(C[n+]1cc(Br)cc2ccccc21)c1ccc(F)cc1 63.3%
c1ccc(CSc2nnc(-c3ccco3)c(-c3ccco3)n2)cc1 82.3%
O=C(COC(=O)c1ccccc1C(=O)N1CCN(c2ccccc2)CC1)NCc1ccccc1 51.8%
O=S(=O)([N-]c1nc2ccccc2nc1-[n+]1ccc(Cc2ccccc2)cc1)c1ccc(Br)s1 87.1%
CCOc1ccc2nc(N3CCCN(C(=O)Nc4ccccc4C)CC3)c(C#N)cc2c1 48.6%
COc1ccc(Cl)cc1NC(=O)CCS(=O)(=O)c1ccc(Br)cc1 42.9%
O=C1c2ccccc2-c2ncnc3c(N4CCOCC4)cc(N4CCOCC4)c1c23 48.8%
Cc1cc2ccccc2n1CCC(=O)O 49.7%
CN(C)c1ccc(Nc2c3c4c(cccc4n(C)c2=O)C(=O)c2ccccc2-3)cc1 55.2%
CC[C@]1(O)C[C@@H]2CN(CCc3c([nH]c4ccccc34)[C@@](C(=O)OC)(c3cc4c(cc3OC)N(C)[C@H]3[C@@](O)(C(=O)OC)[C@H](OC(C)=O)[C@]5(CC)C=CCN6CC[C@]43[C@@H]65)C2)C1 119%
C=CCn1c(=S)[nH]c2scc(-c3ccco3)c2c1=O 67.4%
Cc1ccc(NC(=O)c2cc(-c3ccc(C)o3)nc3ccccc23)nc1 56.2%

inhibition, inactive:
O=c1[nH]c2ccc(S(=O)(=O)N3CCCC3)cc2[nH]1 5.45%
CCOP1(=O)C=C(C(C)(C)C)OC1c1ccc(F)cc1 (stereo not drawn) -0.66%
COc1ccc(-c2ccc(OC(=O)NC3CCS(=O)(=O)C3)cc2)cc1 (stereo not drawn) 5.93%
Cc1nc2cc(NC(=O)NCc3ccccc3)ccc2o1 -6.46%
Nc1nc(NCC(=O)O)nc(N2CCCCCC2)c1[N+](=O)[O-] 1.22%
Cn1c(-c2ccc(C(F)(F)F)cc2)cc2onc(-c3ccccc3)c2c1=O 4.36%
COc1ccc(NC(=O)c2cc(-c3ccc(C)o3)nc3ccccc23)cc1 22.5%
Cc1cccc(-c2nc(Nc3ccc(O)cc3)c3ccccc3n2)c1 3.74%
CCCn1c(C(C)Nc2nc(-c3ccc(C)cc3)cs2)nc2cc(Cl)c(N3CCCCC3)cc21 (stereo not drawn) 5.75%
COc1cc(/C=N\Nc2ccc([N+](=O)[O-])cn2)ccc1OCC(=O)O -10.5%
CCC(=O)c1ccc(OCC(=O)Nc2ccc(N3CCCCC3)cc2)cc1 0.81%
Cc1cccc(-c2c(NC(=O)c3ccco3)oc3ccc(Cl)cc3c2=O)c1 -4.25%
Cc1c(C)c2ccc(OCC(=O)N3CCC(C(=O)O)CC3)c(C)c2oc1=O -1.79%
CC1=C(C(=O)OC(C)(C)C)C(c2ccc(Br)cc2)NC(=O)N1CCCC(=O)O (stereo not drawn) 2.27%
COc1ccc(OC)c(C(C)NC(=S)Nc2ccc(S(=O)(=O)Nc3ncccn3)cc2)c1 (stereo not drawn) 5.87%
Cc1csc(NC(=O)CSc2nc(=O)n(CCCN(C)C)c3c2CCC3)n1 -0.83%
Cc1ccc(NS(=O)(=O)c2ccc(F)cc2)nc1 1.22%
C=CCNc1nnc(C)c2ccccc12 -0.12%
Cc1c(NC(=O)C(C)OC(=O)c2c3c(nc4ccccc24)CCC(C)C3)c(=O)n(-c2ccccc2)n1C (stereo not drawn) -4.73%
CC(=O)Nc1ccc(S(=O)(=O)NC2Cc3ccccc3C2)cc1 1.26%
Cc1ccc2nnn(Cc3cccc(C(C)(C)C)c3O)c2c1 -0.36%
COC(=O)c1cc(NS(=O)(=O)c2ccc3c(c2)c(=O)n(C)c(=O)n3C)cc(C(=O)OC)c1 3.04%
O=C1c2ccccc2C(=O)c2c1cccc2N1CCN(Cc2ccccc2)CC1 7.86%
Cc1cc(C)nc(-n2ncc3c2CC(c2ccc(C(C)C)cc2)CC3=O)n1 (stereo not drawn) 2.19%
Cc1c(Nc2cc(N3CCCC(C)C3)c3nonc3c2[N+](=O)[O-])c(=O)n(-c2ccccc2)n1C (stereo not drawn) -0.42%
COc1ccccc1/C=C/C(=O)NC(=S)N1CCOCC1 -5.3%
CCOc1ccccc1NC(=O)C1CCCN(S(=O)(=O)c2ccccc2)C1 (stereo not drawn) -2.29%
O=C(O)c1cc(S(=O)(=O)N2CCCCCC2)c(Cl)cc1Cl 4.06%
Cc1cccc(OCC(=O)NCC(=O)N/N=C/c2ccc(N(C)C)cc2)c1 5.85%
CC(OC(=O)c1ccc2noc(-c3ccccc3)c2c1)C(N)=O (stereo not drawn) -8.19%
CCC(=O)c1cc(F)ccc1OCC(=O)Nc1ccc2c(c1)OCCO2 -2.34%
Cc1cc(CNC(=O)C2CCC(=O)N(CCc3ccc(Cl)cc3)C2)no1 (stereo not drawn) 2.34%
CCCCNc1nc2ccccc2nc1NS(=O)(=O)c1cccs1 2.76%
CS(=O)(=O)N(CC(=O)N1CCN(c2ccc(F)cc2)CC1)C1CCCCC1 -4.24%
COc1ccc(OC)c2[nH]c(=O)c(CCNC(=O)C(=O)c3c[nH]c4ccccc34)cc12 7.82%
COc1ccc(CNc2nnnn2C)cc1 2.94%
Cc1cc(-c2csc(N)n2)c(C)n1Cc1ccccc1 6.96%
O=C(O)C1C2CC2CN1C(=O)c1ccc(Cl)cc1Cl (stereo not drawn) 0.95%
COc1ccc(NS(=O)(=O)c2ccc(F)cc2F)cn1 8.27%
CCC1(C)Cc2c(sc3nc(SC)[nH]c(=O)c23)CO1 (stereo not drawn) 6.42%
CC1(C)NC(=O)N(CC(=O)Nc2cc(C(F)(F)F)cc(C(F)(F)F)c2)C1=O -2.94%
CCC(C)[C@H]1COCCS(=O)(=O)N1Cc1ccc(C)cc1 (stereo partly drawn) -11.6%
COc1ccc(C(=O)NCCNc2ccc([N+](=O)[O-])cn2)cc1 -2.53%
O=C(COC(=O)c1cccc(Br)c1)Nc1cccc2c1C(=O)c1ccccc1C2=O -1.24%
Cc1cccn2c(=O)c3cc(C(=O)NCC4CCCO4)c(=N)n(Cc4ccc(F)cc4)c3nc12 (stereo not drawn) -4.4%
CCc1cc(CNC(=O)CC2C(=O)NCCN2Cc2ccccc2C(F)(F)F)on1 (stereo not drawn) 17.3%
O=C(CNC(=O)c1ccc(F)cc1)c1ccccc1 -5.56%
O=C(Nc1nccs1)c1cc(S(=O)(=O)N2CCOCC2)c(Cl)cc1Cl 5.02%
CC(=O)N1CCN(C(=O)c2cc(-c3ccc(C)o3)nc3ccccc23)CC1 7.28%
O=C(CN1CCN(c2ccccc2O)CC1)NC(=O)NCc1ccccc1 5.09%
O=C(CCNC(=O)C1CCN(S(=O)(=O)c2ccccc2)CC1)NC1CC1 1.06%
Cc1ccc(OCC(=O)Nc2ccccc2Sc2ccc(Cl)cc2)c([N+](=O)[O-])n1 3.45%
Cc1cc(/C=C2\SC(=O)N(C)C2=O)c(C)n1-c1cccc(C(=O)O)c1 10.5%
O=c1[nH]n2c(-c3ccccc3)nc(O)c2c2ccccc12 -5.68%
CC(C)OC(=O)CN1C(=O)C(=O)c2ccccc21 3.82%
NS(=O)(=O)c1cccc(NC(=O)CC23CC4CC(CC(Br)(C4)C2)C3)c1 -1.18%
CC(C)COC(=O)C1C2C=CC3(CN(C(C)c4ccc(Br)cc4)C(=O)C13)O2 (stereo not drawn) -1.26%
CC(OC(=O)c1ccccc1NCCO)C(=O)Nc1ccnn1C(C)C (stereo not drawn) 1.18%
COc1ccc(NC(=O)C2=CC(c3ccc(OC)c(OC)c3)=NS(=O)(=O)N2C)cc1 -1.75%
COc1ccc(C2CC(c3ccc(C)cc3)Nc3nc(N)nn32)cc1 (stereo not drawn) -0.86%
CC(=O)Nc1cccc(C(=O)OCC(=O)c2ccc3c(c2)OCO3)c1 0.4%
CCCN(C(=O)c1nc2nccc(C)n2n1)c1c(N)n(Cc2ccccc2)c(=O)[nH]c1=O 0.15%
COc1ccccc1C(=O)NCCC(=O)NC(C)CCc1ccccc1 (stereo not drawn) -13.4%
Cc1nn(C)c(Oc2ccccc2)c1CCNS(=O)(=O)c1ccc(F)cc1 2.92%
O=C(CCCn1c(SCC(=O)c2ccc(F)cc2)nc2ccccc2c1=O)NCc1ccco1 2.72%
O=C(c1cccnc1)N(c1cc2sc(=O)oc2c2ccccc12)S(=O)(=O)c1ccccc1 23.9%
CCN(CC)C(=O)CC(c1ccc2c(c1)OCO2)c1c(OC)cc(OC)c2c(-c3ccccc3)cc(=O)oc12 (stereo not drawn) 2.43%
Cc1ccc(OS(=O)(=O)c2ccc(-c3csc(C)n3)s2)c(C)c1 2.53%
C#CCOCCOCCOCCNc1nc(N2CCN(C(=O)CCCCCCCCCCNC(=O)[C@H](CCCCN)n3cc(C)nn3)CC2)nc(N2CCN(C(=O)CCCCCCCCCCNC(=O)[C@H](CO)n3cc(CCCSC)nn3)CC2)n1 14.4%
COc1ccccc1-c1oc2ccccc2c1C#CCCCCO -3.18%
Cn1cccc1/C=C1\SC(=O)N(CC(=O)Nc2ccc(F)cc2)C1=O -0.64%
CCNC(=S)N(CCN(CC)CC)Cc1cc2cc3c(cc2[nH]c1=O)OCCO3 13.5%
